A selection: hits, their analogues and other compounds. The true share with any hit is near 11%.
HPGD inh: HPGD (human) dehydrogenase inhibition; P15428; purified HPGD, NADH fluorescence kinetic, PGE2 substrate; Potency, µM, actives largely listed as inhibitors; 150,000 tested, 4.3% active
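NADH formation kinetics: reaction with 30 uM PGE2 and 1 mM NAD+ (final), 20 nM enzyme, Tris-HCl pH 8 with Tween 20, after 15 min compound preincubation at room temperature. Fluorescence change, last versus first of five reads.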
ALDH1A1 inh: ALDH1A1 (human) enzyme inhibition | Purified ALDH1A1, NADH fluorescence, propionaldehyde substrate | Potency, µM (highest dose often 75.3 µM), usual class: inhibitors | 220,000 tested, 7.3% active | AID 1030
Target sequence (P00352 whole entry, looked up): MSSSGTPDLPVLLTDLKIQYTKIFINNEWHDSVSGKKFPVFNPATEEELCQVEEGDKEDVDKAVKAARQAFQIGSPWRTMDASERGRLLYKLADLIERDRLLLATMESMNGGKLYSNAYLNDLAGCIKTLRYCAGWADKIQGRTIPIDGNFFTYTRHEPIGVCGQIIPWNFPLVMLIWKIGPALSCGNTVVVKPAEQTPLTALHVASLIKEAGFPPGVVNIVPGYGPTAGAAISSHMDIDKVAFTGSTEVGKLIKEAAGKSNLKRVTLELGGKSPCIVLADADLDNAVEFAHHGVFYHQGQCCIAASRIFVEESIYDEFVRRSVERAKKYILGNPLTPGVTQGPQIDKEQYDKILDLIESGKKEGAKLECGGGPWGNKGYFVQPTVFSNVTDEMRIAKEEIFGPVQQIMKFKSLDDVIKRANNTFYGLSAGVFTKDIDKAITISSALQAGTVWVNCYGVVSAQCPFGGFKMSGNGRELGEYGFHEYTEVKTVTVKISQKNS
PNC inhibitor: blocks assembly of the perinucleolar compartment; AID 2417; activity change (PNC), negative = inhibition, % at 10 µM; 140,000 tested, 3.1% active; PC3M PTB-GFP, PNC prevalence imaging, 16 h; hits give low values;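 active = readout at or below -70, meaning at least 70% loss of cells showing the perinucleolar compartment, a nuclear body marking cancer cells; inconclusive = readout between -30 and a set limit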
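Read-out is percentage of cells bearing a perinucleolar compartment, from automated 20x imaging of fixed, Hoechst-stained PC3M PTB-GFP cells. Cells were seeded 4 h, then exposed 16 h to compound (23 nl of library stock) in duplicate plates.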
Each line names hits and unclear results; the compound was inactive in the other large screens. Unless noted, calls come from the whole dose curve; as a rule, active = well fitted inhibition curve with a large enough effect (not every such curve was filed as active); inconclusive = small, poorly fitted or top-dose-only effect, or another doubt; inactive = no such curve, though single readings can be large or run the other way.

O=S(=O)(Nc1cccc2c1ccc1cccn12)c1cccs1	ALDH1A1 inh inconclusive
CCOc1ccc(NS(=O)(=O)c2ccc3[nH]cc(C(=O)NC(C)CC)c(=O)c3c2)cc1 (stereo not drawn)	PNC inhibitor inconclusive
Cn1c(=O)[nH]c(=O)c2c1nc(Br)n2Cc1ccccc1Cl	none
O=C(CSc1nnnn1-c1cccnc1)Nc1ccc(OCc2ccccc2)cc1	ALDH1A1 inh 4µM
O=C(O)c1ccc(NC(CSCc2ccc(F)cc2)C(=O)O)c([N+](=O)[O-])c1 (stereo not drawn)	ALDH1A1 inh 22µM, PNC inhibitor inconclusive
O=C(CN1C(=O)NC2(CCCCC2)C1=O)NC1CCCc2ccccc21 (stereo not drawn)	none
O=C(Nc1ccc(F)cc1)c1nc[nH]c1C(=O)Nc1ccccc1[N+](=O)[O-]	none
O=C(O)CNS(=O)(=O)c1cc(Cl)c(Cl)cc1Cl	none
COc1cc(C(=O)CSc2nncn2C)cc(OC)c1OC	ALDH1A1 inh 13µM, PNC inhibitor -111
COc1ccccc1C(=O)C1CCCN(C(=O)c2cc(C(C)C)no2)C1 (stereo not drawn)	none (no result: HPGD inh, PNC inhibitor)
O=C(CCCN1C(=O)c2cccnc2C1=O)Nc1ccc(Br)cc1	none (no result: HPGD inh, PNC inhibitor)
CCCCNC(=O)CCCCCNS(=O)(=O)c1ccc(OC)cc1	none
O=C(/C=C\c1ccco1)Nc1cc([N+](=O)[O-])ccc1F	ALDH1A1 inh inconclusive, PNC inhibitor -134.0
CC(C)N(CC#CCC(O)(c1ccccc1)C1CCCC1)CCO (stereo not drawn)	ALDH1A1 inh 28µM (no result: HPGD inh, PNC inhibitor)
O=C(NC1CCCC1)c1c[nH]c2ccc(F)cc2c1=O	ALDH1A1 inh inconclusive
O=C(CSc1ncn[nH]1)Nc1nnc(-c2ccccc2)s1	ALDH1A1 inh 28µM
COc1ccccc1/C=C1\S/C(=N/NC(=O)c2cccc(Br)c2)NC1=O	HPGD inh 11.2µM, PNC inhibitor inconclusive
O=C(NCc1ccccc1)c1cc2ccccc2o1	HPGD inh 18µM, ALDH1A1 inh inconclusive
Cc1ccc(/C=C2\C(=O)Nc3ccccc32)o1	ALDH1A1 inh 7.9µM
CCCCCCCC1CC(/C(C)=N/NC(N)=O)OC1=O (stereo not drawn)	none
Cc1nn(-c2ccccc2)c(C)c1C(=O)OCC(=O)NC12CC3CC(CC(C3)C1)C2	ALDH1A1 inh 8.91µM
COc1cc(NS(=O)(=O)c2ccc(C)cc2)c2ncccc2c1	HPGD inh inconclusive, PNC inhibitor -100
COc1ccccc1NC(=O)/C=C/c1ccc2c(c1)OCO2	none (no result: HPGD inh, PNC inhibitor)
NC(=O)COc1ncn(-c2ccccc2)n1	PNC inhibitor -112.1
CC1CCN(CCc2nc3cc(NC(=O)Nc4ccccc4)ccc3n2C)CC1	none
NC(=O)c1ccc(NCCc2ccccc2)c([N+](=O)[O-])c1	none (no result: HPGD inh, PNC inhibitor)
COc1ccc2c(c1)C1C=CCC1C(c1cc3c(cc1Br)OCO3)N2 (stereo not drawn)	none
O=C(N(c1ccccc1)c1ccccc1)N(c1ccccc1)c1ccccc1	none (no result: HPGD inh, PNC inhibitor)
CCN(CC)S(=O)(=O)c1cccc(NC(=O)c2cc3ccccc3o2)c1	ALDH1A1 inh 22µM
CCN(C(=O)COC(=O)c1ccc(Br)o1)C1CCCCC1	none (no result: HPGD inh, PNC inhibitor)
O=C(CN1C(=O)c2ccccc2C1=O)NCCc1c[nH]c2ccccc12	none
Cc1nn(C)c(Oc2ccc(Cl)cc2)c1C(=O)Nc1ccc(F)cc1F	none
Cc1cc(SCC(=O)N2CCCC2)nc2ccccc12	HPGD inh 13µM
O=C(CSCC(=O)N1CCCCC1)Nc1nc(-c2cccs2)cs1	ALDH1A1 inh inconclusive
CCCc1cc(C(=O)Nc2sc(C(C)=O)c(C)c2C(=O)OCC)no1	HPGD inh inconclusive, ALDH1A1 inh 25µM
Cc1onc(-c2ccccc2Cl)c1C(=O)NC(=S)NCCc1ccccc1	none
CC(C)CN=C(N)N=C(N)N	none (no result: PNC inhibitor)
COc1ccc(C(=O)N2CCCC(c3nc(-c4cc(OC)c(OC)c(OC)c4)no3)C2)cc1 (stereo not drawn)	HPGD inh 25µM, PNC inhibitor inconclusive
CC(C)C(OC(=O)c1ccco1)C(=O)NC1CCCCC1 (stereo not drawn)	none
COc1ccc(OC)c(-n2c(=S)[nH]c3cc(C(=O)NCCCN4CCCC4=O)ccc3c2=O)c1	none
CN1/C(=C/C2CC(=O)N(c3ccc([N+](=O)[O-])cc3)C2=O)C(C)(C)c2ccccc21 (stereo not drawn)	ALDH1A1 inh 11µM, PNC inhibitor inconclusive
NC(=O)COC(=O)CNC(=O)c1ccc(Cl)cc1	ALDH1A1 inh 2µM
CCCCNC(=O)Cc1ccc(C)cc1	HPGD inh inconclusive
Cc1cccc(C)c1NC(=O)COc1cccc(/C=N/NC(=O)C(=O)NCc2ccccc2)c1	PNC inhibitor inconclusive
O=C1/C(=C/c2ccco2)SC(=S)N1C1CCS(=O)(=O)C1 (stereo not drawn)	ALDH1A1 inh 8.9µM (no result: HPGD inh, PNC inhibitor)
CCCCNc1cnn(-c2ccccc2)c(=O)c1Cl	none (no result: HPGD inh, PNC inhibitor)
Cc1cc(N)nc(C)c1C#N	none (no result: HPGD inh, PNC inhibitor)
BrC/C=C/CBr	ALDH1A1 inh 25µM (no result: PNC inhibitor)
CCOC(=O)NC(=O)CSc1nnnn1-c1ccccc1	ALDH1A1 inh inconclusive
CCc1ccc(NC(=S)Nc2cccc3cnccc23)cc1	ALDH1A1 inh 11µM (no result: HPGD inh, PNC inhibitor)
O=C(CCc1ccccc1)Nc1ccc(F)cc1F	none
CC(=O)c1ccccc1NC(=O)Cn1c(=O)cnc2ccccc21	ALDH1A1 inh 1.8µM, PNC inhibitor inconclusive
Cc1ccc(-c2nc3cc(N)ccc3o2)c(C)c1	HPGD inh inconclusive, ALDH1A1 inh inconclusive
CC(C(=O)N1CCC(C(N)=O)CC1)N(c1ccc(Oc2ccccc2)cc1)S(C)(=O)=O (stereo not drawn)	PNC inhibitor inconclusive
CCN(CC)S(=O)(=O)c1cc(NC(=O)Cn2cnc3ccccc3c2=O)ccc1C	ALDH1A1 inh inconclusive
CCN(CC)C(=O)c1sc(NC(=O)C(C)C)c(C#N)c1C	none (no result: HPGD inh, PNC inhibitor)
CCCc1[nH]nc2c1C(c1ccccc1OCC)C(C#N)=C(N)O2 (stereo not drawn)	PNC inhibitor inconclusive
CC(C)n1cc(C(=O)c2cc(Br)ccc2O)cc(C#N)c1=O	ALDH1A1 inh inconclusive
CC(C)CN(CC(C)C)c1nnc(N)s1	none
O=C(CSc1nnc(SCc2cccc3ccccc23)s1)N/N=C/c1c[nH]c2ccccc12	ALDH1A1 inh 14µM
CN1C(=O)CC(C(=O)O)SC1=Nc1ccc(F)cc1 (stereo not drawn)	none
CC(C)(C)c1cc(=O)[nH]c(SCc2ccccc2)n1	none (no result: HPGD inh, PNC inhibitor)
Cc1ccc(C(=O)NNC(=O)c2cc(OCC(F)(F)F)ccc2OCC(F)(F)F)cc1	none
Cc1[nH]c2ccc(-c3nnc(SCC(=O)N4CCCc5ccccc54)o3)cc2c1C	HPGD inh inconclusive

Bioassay records deposited in PubChem by National Center for Advancing Translational Sciences (NCATS).
